{
  "source": "PubChem BioAssay (NCI)",
  "note": "Compounds without any hit were thinned out: in the full panel of roughly 83,000, 20% have a hit.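 Each cell line was grown in a 96-well plate and treated with one concentration of compound for 48 hours. Values below 10 were considered active.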 Activity calls are given as the source filed them.",
  "data": [
    {"test_system": "U251 CNS", "assay": "NCI-60 one-dose screen, 48 h (100 = growth as untreated, 0 = no growth, -100 = all killed)", "conditions": "10 µM", "values": [
      {"smiles": "CCCCCCCCCCCC(=O)NCCCN(C)C", "growth": "75% (inactive)"},
      {"smiles": "Nc1ccc(C2=CC(c3ccc(Cl)cc3)N3C=CSC3=N2)cc1", "note": "(stereo unspecified)", "growth": "-83.5% (active)"},
      {"smiles": "CC(=O)n1nc(C(=O)OC(C)(C)C)c2cc(F)c(F)cc21", "growth": "104% (inactive)"},
      {"smiles": "COC(=O)c1c(C)nc(Nc2nc3ccccc3s2)nc1-c1ccc(Cl)cc1Cl", "growth": "111% (inactive)"},
      {"smiles": "O=C(O)CCCCSCCCCC(=O)O", "growth": "93.3% (inactive)"},
      {"smiles": "COc1cc(-c2nc3ccc(C)cc3[nH]2)ccc1OCC(=O)N=Nc1c(O)[nH]c2ccccc12", "growth": "-96.3% (active)"},
      {"smiles": "CC1=CSC2=NC(c3ccc(Cl)c(Cl)c3)=CC(c3ccc(Cl)cc3)N12", "note": "(stereo unspecified)", "growth": "34.8% (inactive)"},
      {"smiles": "COc1ccc(Nc2ccnc(N3CCN(c4ccnc5cc(Cl)ccc45)CC3)n2)cc1", "growth": "8.61% (active)"},
      {"smiles": "Cn1cnc([N+](=O)[O-])c1/C=C1\\Oc2ccc(Cl)cc2C1=O", "growth": "97.2% (inactive)"},
      {"smiles": "CCOC(=O)Cn1nnc(-c2ccc(OCc3ccccc3F)cc2)n1", "growth": "99% (inactive)"},
      {"smiles": "COc1ccc(/C(CS(=O)(=O)c2ccccc2)=N\\O)cc1", "growth": "93.9% (inactive)"},
      {"smiles": "COc1ccc(S(=O)(=O)Nc2cc(/C=C\\c3cc(OC)c(OC)c(OC)c3)ccc2OC)cc1", "growth": "0.353% (active)"},
      {"smiles": "COc1ccc2nc(C)cc(Nc3ccc(Cl)cc3)c2c1", "growth": "97.1% (inactive)"},
      {"smiles": "COc1cc(-c2nc3ccc(C)cc3[nH]2)ccc1OCc1nnc(-c2ccc(CC(C)C)cc2)o1", "growth": "75.6% (inactive)"},
      {"smiles": "Cc1noc(C)c1-c1ccc2nc(NC(=O)[C@H]3CCN(C#N)C3)cn2c1", "growth": "93.7% (inactive)"},
      {"smiles": "COc1ccc(COC(=O)CC(C)C)cc1", "growth": "92.7% (inactive)"}
    ]}
  ]
}
